Measured values published in PubChem BioAssay (NCI).
“And” between values parts separate entries of the source, which are not always exact repeats. Equal entries are not always repeated. Compounds without any hit were thinned out: in the full panel of roughly 83,000, 20% have a hit.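 Treatment: one concentration, 48 hours, 96-well format. Scoring: percent growth, with anything below 10 considered active.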 The source made the active and inactive calls.

How the values were obtained:
Assay in all cases: NCI-60 one-dose screen, 48 h (100 = growth as untreated, 0 = no growth, -100 = all killed)
DU-145 prostate = conditions: 10 µM unless noted
K-562 leukemia = conditions: 10 µM
MALME-3M melanoma = conditions: 10 µM
MDA-MB-231 breast = conditions: 10 µM
RXF 393 renal = conditions: 10 µM unless noted
SF-268 CNS = conditions: 10 µM
SF-295 CNS = conditions: 10 µM
SF-539 CNS = conditions: 10 µM
UACC-257 melanoma = conditions: 10 µM

## Nc1nc(=S)c2ncn(C3OC(CO)C(O)C3O)c2[nH]1 (configuration not stated)
DU-145 prostate
  growth: 108% (inactive) and 23.2% (inactive)
K-562 leukemia
  growth: 108% (inactive)
MALME-3M melanoma
  growth: 170% (inactive) and 15% (inactive)
MDA-MB-231 breast
  growth: 105% (inactive) and 26.1% (inactive)
RXF 393 renal
  growth: 108% (inactive) and -8.38% (active)
SF-268 CNS
  growth: 101% (inactive) and 34.5% (inactive)
SF-295 CNS
  growth: 109% (inactive) and 18.3% (inactive)
SF-539 CNS
  growth: 107% (inactive) and 22.3% (inactive)
UACC-257 melanoma
  growth: 98.9% (inactive) and 31.5% (inactive)

## CC(C)(C)CC(C)(C)c1ccc(OCCO)cc1
DU-145 prostate
  growth: 111% (inactive)
K-562 leukemia
  growth: 93.4% (inactive)
MALME-3M melanoma
  growth: 158% (inactive)
MDA-MB-231 breast
  growth: 106% (inactive)
RXF 393 renal
  growth: 119% (inactive)
SF-268 CNS
  growth: 108% (inactive)
SF-295 CNS
  growth: 109% (inactive)
SF-539 CNS
  growth: 96.8% (inactive)
UACC-257 melanoma
  growth: 108% (inactive)

## Cc1cc(NS(=O)(=O)c2ccc(N=Nc3cc(N=Nc4ccc(S(=O)(=O)Nc5cc(C)nc(C)n5)cc4)c4c(NC(=O)C(Cl)Cl)cccc4c3OC(=O)C(Cl)Cl)cc2)nc(C)n1 (tested in a mixture with another compound)
DU-145 prostate
  growth: 118% (inactive) and 110% (inactive)
K-562 leukemia
  growth: 108% (inactive) and 117% (inactive)
MALME-3M melanoma
  growth: 101% (inactive) and 94% (inactive)
MDA-MB-231 breast
  growth: 81.8% (inactive) and 68.1% (inactive)
RXF 393 renal
  growth: 110% (inactive) and 93% (inactive)
SF-268 CNS
  growth: 108% (inactive) and 115% (inactive)
SF-295 CNS
  growth: 86.2% (inactive)
SF-539 CNS
  growth: 99.3% (inactive) and 108% (inactive)
UACC-257 melanoma
  growth: 101% (inactive) and 92.8% (inactive)

## CC1=CC(C)=Nc2ccc(Cl)cc2N1
DU-145 prostate
  growth: 106% (inactive)
K-562 leukemia
  growth: 90.3% (inactive)
MALME-3M melanoma
  growth: 96.9% (inactive)
MDA-MB-231 breast
  growth: 110% (inactive)
RXF 393 renal
  growth: 113% (inactive)
SF-268 CNS
  growth: 98.9% (inactive)
SF-295 CNS
  growth: 107% (inactive)
SF-539 CNS
  growth: 100% (inactive)
UACC-257 melanoma
  growth: 104% (inactive)

## CS(=O)(=O)OC1CC(n2ccc(=O)[nH]c2=O)OC1COC(c1ccccc1)(c1ccccc1)c1ccccc1 (configuration not stated)
DU-145 prostate
  growth: 99.8% (inactive)
K-562 leukemia
  growth: 98.5% (inactive)
MALME-3M melanoma
  growth: 91.9% (inactive)
MDA-MB-231 breast
  growth: 106% (inactive)
RXF 393 renal
  growth: 105% (inactive)
SF-268 CNS
  growth: 103% (inactive)
SF-295 CNS
  growth: 110% (inactive)
SF-539 CNS
  growth: 105% (inactive)
UACC-257 melanoma
  growth: 102% (inactive)

## CCCCCCCCCCCCCCCCCCOCC(COP(=O)([O-])OCC[N+](C)(C)C)OC (configuration not stated)
DU-145 prostate
  growth: 129% (inactive)
K-562 leukemia
  growth: 104% (inactive)
MALME-3M melanoma
  growth: 80.7% (inactive)
MDA-MB-231 breast
  growth: 74.4% (inactive)
RXF 393 renal
  growth: 47.2% (inactive)
SF-268 CNS
  growth: 79.6% (inactive)
SF-295 CNS
  growth: 89.9% (inactive)
SF-539 CNS
  growth: 88.8% (inactive)
UACC-257 melanoma
  growth: 95% (inactive)

## Cc1nc(N=C(N)N)nc2ccc3ccccc3c12
DU-145 prostate
  growth: 5.58% (active)
K-562 leukemia
  growth: -4.93% (active)
MALME-3M melanoma
  growth: -37.8% (active)
MDA-MB-231 breast
  growth: -0.868% (active)
RXF 393 renal
  growth: 4.87% (active)
SF-268 CNS
  growth: -25.4% (active)
SF-295 CNS
  growth: 1.84% (active)
SF-539 CNS
  growth: 4.58% (active)
UACC-257 melanoma
  growth: -9.97% (active)

## O=C(/C=C/c1ccccn1)c1ccccc1
DU-145 prostate
  growth: 60.5% (inactive)
K-562 leukemia
  growth: 14% (inactive)
MALME-3M melanoma
  growth: 91% (inactive)
MDA-MB-231 breast
  growth: 90.2% (inactive)
RXF 393 renal
  growth: 90.6% (inactive)
SF-268 CNS
  growth: 85.4% (inactive)
SF-295 CNS
  growth: 87.5% (inactive)
SF-539 CNS
  growth: 68.5% (inactive)
UACC-257 melanoma
  growth: 72.9% (inactive)

## OCC(O)C(O)C(O)C(/C=N/Nc1ccccc1)=N/Nc1ccccc1 (configuration not stated)
DU-145 prostate
  growth: 89.1% (inactive)
K-562 leukemia
  growth: 67.1% (inactive)
MALME-3M melanoma
  growth: 101% (inactive)
MDA-MB-231 breast
  growth: 79.7% (inactive)
RXF 393 renal
  growth: 86.7% (inactive)
SF-268 CNS
  growth: 75.5% (inactive)
SF-295 CNS
  growth: 83.6% (inactive)
SF-539 CNS
  growth: 91.3% (inactive)
UACC-257 melanoma
  growth: 104% (inactive)

## O=C(O)COc1ccc(OCC(=O)O)cc1
DU-145 prostate
  growth: 5.6% (active)
K-562 leukemia
  growth: 20% (inactive)
MALME-3M melanoma
  growth: 21.3% (inactive)
MDA-MB-231 breast
  growth: 27.8% (inactive)
RXF 393 renal
  growth: 24.7% (inactive)
SF-268 CNS
  growth: 14.2% (inactive)
SF-295 CNS
  growth: -9.53% (active)
SF-539 CNS
  growth: -0.842% (active)

## CCC(C)(C)c1cc(O)c(C(C)(C)CC)cc1O
DU-145 prostate
  growth: 76.5% (inactive)
K-562 leukemia
  growth: 39.8% (inactive)
MALME-3M melanoma
  growth: 102% (inactive)
MDA-MB-231 breast
  growth: 6.91% (active)
RXF 393 renal
  growth: 32.5% (inactive)
SF-268 CNS
  growth: 43.3% (inactive)
SF-295 CNS
  growth: 24.6% (inactive)
SF-539 CNS
  growth: 43% (inactive)
UACC-257 melanoma
  growth: 51% (inactive)

## O=C1NC(=O)c2cc([N+](=O)[O-])ccc21
DU-145 prostate
  growth: 112% (inactive)
K-562 leukemia
  growth: 119% (inactive)
MALME-3M melanoma
  growth: 106% (inactive)
MDA-MB-231 breast
  growth: 107% (inactive)
RXF 393 renal
  growth: 108% (inactive)
SF-268 CNS
  growth: 106% (inactive)
SF-295 CNS
  growth: 101% (inactive)
SF-539 CNS
  growth: 101% (inactive)
UACC-257 melanoma
  growth: 104% (inactive)
